According to PubChem BioAssay (NCATS):
Inconclusive results are not listed. The source made the active and inactive calls. Unless noted, calls follow the shape of the dose curve; as a rule, active = well fitted cell-killing curve with a large enough effect; inconclusive = small, poorly fitted or top-dose-only effect, or effect the other way; inactive = no such curve, though single readings can be large or run the other way.

Legend:
[1] = Quantitative High-Throughput drug screen in 47 multiple myeloma cell lines against the NCATS MIPE library collection: UTMC2_PLB cell viability assay (AID 1919868); details: CellTiter-Glo ATP luminescence, 48 h; viability (% of DMSO control): at 45.8 µM (top of the series) unless noted; also: nearly all actives have a fitted effect of over 55% in size
Procedure, shortened: (§1)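 Myeloma cells (500/well) treated with MIPE 4.0 compounds for 48 h at 37 °C, 5% CO2. Viability read as ATP via CellTiter-Glo luminescence after 5 min at RT; DMSO-only wells = 100%, media-only = 0% viability.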

[2] = Quantitative High-Throughput drug screen in 47 multiple myeloma cell lines against the NCATS MIPE library collection: PE2_PLB cell viability assay (AID 1919869); also: nearly all actives have a fitted effect of over 35% in size
Procedure, shortened: as §1

[3] = Quantitative High-Throughput drug screen in 47 multiple myeloma cell lines against the NCATS MIPE library collection: PCM6_Riken cell viability assay (AID 1919870); also: nearly all actives have a fitted effect of over 30% in size
Procedure, shortened: as §1

[4] = Quantitative High-Throughput drug screen in 47 multiple myeloma cell lines against the NCATS MIPE library collection: RPMI8226_ATCC cell viability assay (AID 1919871); also: nearly all actives have a fitted effect of over 30% in size
Procedure, shortened: as §1

[5] = Quantitative High-Throughput drug screen in 47 multiple myeloma cell lines against the NCATS MIPE library collection: OPM2_DSMZ cell viability assay (AID 1919872); also: nearly all actives have a fitted effect of over 30% in size
Procedure, shortened: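 Luminescent ATP measurement with CellTiter-Glo gives viability, scaled between DMSO-only wells (100%) and media-only wells (0%). Cells, 500 per well, faced library compounds for 48 hours at 37C.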

[6] = Quantitative High-Throughput drug screen in 47 multiple myeloma cell lines against the NCATS MIPE library collection: KMS11_JCRBsus cell viability assay (AID 1919873); also: nearly all actives have a fitted effect of over 50% in size
Procedure, shortened: as §1

[7] = Quantitative High-Throughput drug screen in 47 multiple myeloma cell lines against the NCATS MIPE library collection: KMS28BM_JCRB cell viability assay (AID 1919874); also: nearly all actives have a fitted effect of over 35% in size
Procedure, shortened: as §1

[8] = qHTS drug screen for cell cycle checkpoint inhibitors in PARPi-resistant BRCA-mutant ovarian cancer cell lines. (AID 1963452; calls by dose curve); details: PEO1/OlaR viability, CellTiter-Glo luminescence, 96 h; for Z-AUC: stronger effect = lower value
Procedure, shortened: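 PEO1, PEO4 and PEO1/OlaR ovarian cancer cells, 600 per well, exposed 96 h at 37C to a dilution series. Viability read by CellTiter-Glo luminescence, normalized to DMSO and empty wells; activity summarized as Z-AUC.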

[9] = qHTS for identification of novel therapeutic agents for treatment of microphthalmiaassociated transcription factor (MiT) renal cell carcinoma (RCC) (AID 1963991; calls by dose curve); details: CellTiter-Glo, 48 h; for z-score: stronger effect = lower value
Procedure, shortened: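 Viability of three TFE3-fusion renal carcinoma lines measured by CellTiter-Glo after 48 h treatment with each of 1912 compounds at 11 concentrations. Responses scaled between DMSO (100%) and empty wells (0%) before curve fitting.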

[10] = measured here: PEO1 parental Z-AUC
Potency is read from the fitted curve at half-maximal effect.

Structure (SMILES) | Potency [1] | Potency [2] | Potency [3] | Potency [4] | Potency [5] | Potency [6] | Potency [7] | Z-AUC [8] | Z-AUC [8, 10] | Z-AUC ([8]; measured here: PEO4 Z-AUC) | Potency ([9]; TFE3-RCC UOK109 viability, active = Z-AUC below -0.8 in all three lines) | z-score ([9]; TFE3-RCC UOK109 viability, measured here: UOK109 Z-AUC) | z-score ([9]; TFE3-RCC viability, measured here: UOK124 Z-AUC) | z-score ([9]; TFE3-RCC viability, measured here: UOK145 Z-AUC) | Potency [8]
CNC(=O)c1ccccc1Nc1nc(Nc2ccc(N3CCOCC3)cc2OC)ncc1Cl | 209 nM (active) | 1180 nM (active) | 10500 nM (active) | 1050 nM (active) | 4180 nM (active) | 372 nM (active) | 935 nM (active) | 0.733 (inactive) | 0.134 | 0.16 | – | – | – | – | –
CC1(C)OC2=C(C(=O)c3ccccc3C2=O)[C@H](NCc2ccccc2)[C@H]1O | 2350 nM (active) | 3320 nM (active) | 2350 nM (active) | 8330 nM (active) | 8330 nM (active) | 3720 nM (active) | 2960 nM (active) | – | – | – | – | – | – | – | –
Nc1cc(C(F)(F)F)c(-c2cc(N3CCOCC3)nc(N3CCOCC3)n2)cn1 | 264 nM (active) | 935 nM (active) | 1480 nM (active) | 526 nM (active) | 2640 nM (active) | 66.2 nM (active) | 41.8 nM (active) | -2.03 (inactive) | -1.2 | -0.609 | 662 nM (active) | -0.856 | -0.844 | -1.62 | –
Cc1cc(Nc2nc(N[C@@H](C)c3ccc(F)cc3)c(C#N)cc2F)n[nH]1 | 935 nM (active) | 935 nM (active) | 16600 nM (active) | 11800 nM (active) | 4690 nM (active) | 469 nM (active) | – | 0.0536 (inactive) | -0.395 | -0.871 | – | – | – | – | –
C=CC(=O)Nc1cc2c(Nc3ccc(F)c(Cl)c3)ncnc2cc1OCCCN1CCOCC1 | 4690 nM (active) | 1870 nM (active) | 1480 nM (active) | 20900 nM (active) | 20900 nM (active) | 9350 nM (active) | 5260 nM (active) | -0.343 (inactive) | -0.823 | -1.15 | – | – | – | – | –
COc1cc(Nc2ncc(F)c(Nc3ccc4c(n3)N(COP(=O)(O)O)C(=O)C(C)(C)O4)n2)cc(OC)c1OC | 5260 nM (active) | 1180 nM (active) | 9350 nM (active) | 20900 nM (active) | 18700 nM (active) | 2960 nM (active) | – | 0.561 (inactive) | 0.402 | 0.538 | – | – | – | – | –
CN(C)Cc1c(C(=O)NCCOc2ccc(C(=O)NO)cc2)oc2ccccc12 | 418 nM (active) | 2350 nM (active) | 935 nM (active) | 1480 nM (active) | 1050 nM (active) | 662 nM (active) | 418 nM (active) | -0.744 (inactive) | -1.25 | -1.26 | – | – | – | – | –
O=C(O)c1ccc2c(c1)nc(Nc1cccc(Cl)c1)c1ccncc12 | 2640 nM (active) | 2640 nM (active) | 2640 nM (active) | 18700 nM (active) | 20900 nM (active) | 7430 nM (active) | – | -0.0299 (inactive) | -0.574 | -0.726 | – | – | – | – | –
COc1cc(C)c(Sc2cnc(NC(=O)c3ccc(CNC(C)C(C)C)cc3)s2)cc1C(=O)N1CCN(C(C)=O)CC1 (stereo not drawn) | 4180 nM (active) | 13200 nM (active) | 23500 nM (active) | 14800 nM (active) | 20900 nM (active) | 8330 nM (active) | 13200 nM (active) | -0.385 (inactive) | -0.662 | -0.689 | – | – | – | – | –
CC(C)(C)OC(=O)Nc1ccc(-c2cc(C(=O)NCCCCCCC(=O)NO)no2)cc1 | 590 nM (active) | 2640 nM (active) | 1870 nM (active) | 3320 nM (active) | 2640 nM (active) | 1480 nM (active) | 1050 nM (active) | -0.0304 (inactive) | 0.0473 | 0.196 | – | – | – | – | –
Nc1ccccc1NC(=O)c1ccc(CNc2nccc(-c3cccnc3)n2)cc1 | 833 nM (active) | 1320 nM (active) | 2350 nM (active) | 2640 nM (active) | 2640 nM (active) | 662 nM (active) | 833 nM (active) | -0.45 (inactive) | -0.821 | -0.657 | – | – | – | – | –
O=C(CCCCCCC(=O)Nc1ccc([C@H]2O[C@@H](CSc3nc(-c4ccccc4)c(-c4ccccc4)o3)C[C@@H](c3ccc(CO)cc3)O2)cc1)NO | 8330 nM (active) | 14800 nM (active) | 13200 nM (active) | 18700 nM (active) | 20900 nM (active) | 11800 nM (active) | 13200 nM (active) | 0.612 (inactive) | 1.26 | 0.641 | – | – | – | – | –
CN1CCN(c2cc(C(=O)Nc3ccc4c(c3)-c3c(c(C(N)=O)nn3-c3ccc(F)cc3)CC4)c(Cl)cn2)CC1 | 2090 nM (active) | 1480 nM (active) | 2640 nM (active) | 23500 nM (active) | 26400 nM (active) | 8330 nM (active) | 8330 nM (active) | 0.539 (inactive) | 0.439 | -0.0103 | – | – | – | – | –
Cc1cc(Nc2cc(N3CCN(C)CC3)nc(Sc3ccc(NC(=O)C4CC4)cc3)n2)n[nH]1 | 1 nM (active) | 14800 nM (active) | 23500 nM (active) | 13200 nM (active) | 20900 nM (active) | 2350 nM (active) | 6620 nM (active) | 0.654 (inactive) | -0.131 | -0.437 | – | – | – | – | –
CNC(=O)c1nn(C)c2c1C(C)(C)Cc1cnc(Nc3ccc(N4CCN(C)CC4)cc3)nc1-2 | 8330 nM (active) | 2640 nM (active) | 2090 nM (active) | 1480 nM (active) | 13200 nM (active) | 1050 nM (active) | 2960 nM (active) | – | -1.22 | -1.37 | – | – | – | – | 549 nM (active)
